Only some compounds are listed: those with a hit (about 4% of all), similar ones and a draw of the others.
GRIN3A LBD mod – NR3A (human) ligand-binding domain modulation; NR3A LBD differential scanning fluorimetry, Tm shift; 0% = protein alone, 100% = glycine-bound protein; Tm shift relative to glycine control, % at 25 µM; 340,000 compounds, 2.5% hits;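 active = melting temperature shift of at least 10% of the positive control shift, at one fixed dose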
FAS-TE inh – blocks the thioesterase domain of human fatty acid synthase; 360,000 compounds, 0.67% hits; recombinant FAS-TE, OMFH fluorogenic substrate, fluorescence endpoint; AID 602261; P49327; inhibition, % at 15 µM;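 active = compounds whose normalised, plate-corrected inhibition of enzyme fluorescence in the single-dose primary screen is 50% or more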;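 note: 0% = DMSO with enzyme and 100% = substrate without enzyme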
ADAM10 inh – ADAM10 inhibition, QFRET primary screen | O14672 | recombinant ADAM10, EDANS/DABCYL FRET peptide cleavage, 3 h | inhibition, % at 7 µM | 370,000 compounds, 0.62% hits | AID 720582;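 active = inhibition above a per-campaign cutoff equal to the mean of compounds falling between control-based bounds plus 3 SD, cut at about 20% in these data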;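 note: 0% = DMSO wells while the 100% control is not disclosed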
aDG glyco up – increases alpha dystroglycan glycosylation; activation, % at 10 µM; AID 624168; Pro5-aDG cells, alpha-DG glycosylation AlphaScreen (IIH6); 0% Pro5, 100% B10-LARGE cell signal; 360,000 compounds, 0.22% hits;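 active = activation of at least 8% versus controls, or a plate z-score of at least 8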;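 note: Pro5 are CHO cells carrying HIG-tagged alpha-DG that lacks glycosylation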
ADAM17 inh – inhibitors of human ADAM17; P78536; recombinant ADAM17, EDANS/DABCYL FRET peptide cleavage; inhibition, % at 6.95 µM; 370,000 compounds, 0.83% hits; AID 720648;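 active = inhibition above the mean of compounds lying between control limits plus 3 SD, set per campaign, cut at about 8.5% in these data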;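 note: 0% = DMSO-only wells as the low control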
Target sequence (P78536 215-824 limits assumed): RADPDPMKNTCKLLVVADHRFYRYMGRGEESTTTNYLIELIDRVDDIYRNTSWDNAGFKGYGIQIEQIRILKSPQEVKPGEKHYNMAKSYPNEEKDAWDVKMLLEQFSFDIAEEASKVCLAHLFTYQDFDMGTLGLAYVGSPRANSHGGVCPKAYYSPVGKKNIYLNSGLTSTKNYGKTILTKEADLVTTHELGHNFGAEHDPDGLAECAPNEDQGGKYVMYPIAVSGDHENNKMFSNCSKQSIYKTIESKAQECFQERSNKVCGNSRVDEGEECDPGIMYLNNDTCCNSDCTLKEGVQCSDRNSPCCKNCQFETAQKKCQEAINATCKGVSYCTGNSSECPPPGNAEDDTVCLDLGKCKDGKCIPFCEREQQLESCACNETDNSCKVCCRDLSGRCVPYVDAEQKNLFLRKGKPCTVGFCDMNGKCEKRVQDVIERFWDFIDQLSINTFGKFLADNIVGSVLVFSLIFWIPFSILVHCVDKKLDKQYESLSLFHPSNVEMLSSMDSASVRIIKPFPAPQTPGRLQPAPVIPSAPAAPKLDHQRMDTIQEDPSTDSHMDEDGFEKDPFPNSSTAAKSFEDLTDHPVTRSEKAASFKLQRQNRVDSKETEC
ADAM10 confirm – human ADAM10 inhibition, confirmation; shares compounds with ADAM10 inh; ADAM10 QFRET peptide cleavage, EDANS fluorescence; inhibition, % at 6.95 µM; 2,100 compounds, 1% hits; AID 743208;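 active = inhibition above about 20% chosen separately for each screening run, limit read from the data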;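 note: 0% = DMSO wells and 100% = marimastat wells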
ADAM17 counter – ADAM17 inhibition, counter-screen for ADAM10 exosite hits; shares compounds with ADAM10 inh; ADAM17 QFRET peptide cleavage, EDANS fluorescence; inhibition, % at 6.95 µM; 2,100 compounds, 0.5% hits; AID 743214;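 active = mean triplicate inhibition above the solvent-only control wells' mean plus 3 SD, cut at about 12% in these data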;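 note: 0% = DMSO wells and 100% = marimastat wells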
ADAM10 ctr – ADAM10 inhibition, counter-screen for ADAM17 exosite hits | shares compounds with ADAM17 inh | recombinant ADAM10, EDANS/DABCYL FRET peptide cleavage, 3 h | inhibition, % at 6.95 µM | 2,900 compounds, 47% hits | AID 743256;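 active = mean inhibition over the triplicate runs exceeds the activity threshold set in the earlier primary screen, cut at about 20% in these data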;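 note: 0% = DMSO wells and 100% = marimastat wells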
ADAM17 confirm – human ADAM17 inhibition, confirmation. shares compounds with ADAM17 inh. recombinant ADAM17, EDANS/DABCYL QFRET peptide cleavage. inhibition, % at 6.95 µM. 2,900 compounds, 65% hits;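 active = mean inhibition across replicates above the hit cutoff set in the primary screen, cut at about 8.5% in these data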;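 note: 0% = DMSO wells and 100% = marimastat wells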
The depositor's hits bear a star; · = no result given.

SMILES | GRIN3A LBD mod | FAS-TE inh | ADAM10 inh | aDG glyco up | ADAM17 inh | ADAM10 ctr | ADAM17 confirm | others
CN(C)P(=NC(=S)c1cccn1C)(N(C)C)N(C)C | -5 | -9 | 6 | 0 | -3 | · | ·
CCN1CCN(Cc2cc3c(cc2[N+](=O)[O-])OCO3)CC1 | -3 | -9 | -12 | 0 | -6 | · | ·
COC(=O)C1=C(c2ccc(-c3ccccc3)c(F)c2)C[C@@H]2CC[C@H]1N2C(=O)NC1CC1 | -1 | -2 | 19 | 1 | 11* | 6 | 7
N=C(N)c1c(O)n(C2CCCCC2)c(=O)n(C2CCCCC2)c1=O | 18* | 23 | 17 | 0 | 9.6* | 52* | 24*
COC(=O)C1=C(c2ccc(OCc3ccccc3)cc2)C[C@@H]2CC[C@H]1N2C(=O)NCc1ccccc1OC | · | 20 | 17 | 2 | 9.7* | 28* | 14*
CCOC(=O)[C@]12Cc3cc(Cl)ccc3[C@H]1N(Cc1ccccc1)C(=O)c1cc(OC)ccc12 | · | 45 | 0 | 0 | 1 | · | ·
Cc1cccc(OCC(=O)N2CCN(Cc3ccncc3)CC2)c1 | 2 | -10 | 5 | 0 | 11* | -8 | 0
CCOC(=O)[C@]12Cc3cc(OC)ccc3[C@H]1N(Cc1ccccc1)C(=O)c1cc(OC)ccc12 | · | 25 | 10 | 0 | 5 | · | ·
COC1=CC(=O)OC(/C=C/c2ccccc2)C1 (stereo not drawn) | 2 | -3 | 8 | 0 | 2 | · | ·
COC(=O)C1=C(c2ccc(Cl)c(C(F)(F)F)c2)C[C@@H]2CC[C@H]1N2C(=O)N1CCC(O)(c2ccc(Cl)cc2)CC1 | -4 | 17 | 19 | 0 | 9.5* | 16 | 8.8*
Cc1cc(=O)oc2cc(OCC(=O)N3C[C@H]4C[C@@H](C3)c3cccc(=O)n3C4)c(Cl)cc12 | 0 | 8 | -66 | 0 | -14 | · | ·
COC(=O)C1=C(c2ccc(-c3ccccc3)c(F)c2)C[C@@H]2CC[C@H]1N2C(=O)NCCOc1ccccc1Cl | -6 | 40 | 28* | 0 | 17* | 28* | 17* | ADAM10 confirm=7;ADAM17 counter=2
O=[N+]([O-])c1ccc(C(c2ccc([N+](=O)[O-])cc2)c2ccc([N+](=O)[O-])cc2)cc1 | -17 | 47 | 14 | 0 | 4 | · | ·
O=c1c(C=NCc2cccs2)c(O)n(C2CCCCC2)c(=O)n1C1CCCCC1 | -4 | 29 | 4 | 0 | 3 | · | ·
O=C(c1ccccc1F)c1cn(CC(=O)N2CCOCC2)c2ccccc12 | -3 | -3 | -10 | 0 | 8.6* | 3 | 3
CC12CCC3c4ccc(OP(=O)(N5CC5)N5CC5)cc4CCC3C1CCC2=O (stereo not drawn) | -2 | -6 | -5 | 0 | -4 | · | ·
COC(=O)C1=C(c2ccc(F)cc2OCc2ccccc2)C[C@@H]2CC[C@H]1N2C(=O)NCc1ccc(C(F)(F)F)cc1 | -4 | 21 | 17 | 1 | 11* | 36* | 21*
CC(C(=O)c1cn(C)c2ccccc12)c1ccccc1 (stereo not drawn) | -45 | 10 | 15 | 0 | 11* | 2 | 4
CCOC(=O)[C@@H]1[C@H]2COc3ccc(Br)cc3[C@H]2N2C(=O)N(c3cccc(C)c3)C(=O)[C@]12C | 2 | 33 | 23* | 0 | 9.3* | 30* | 19*
CCC(c1nnnn1C1CCCC1)N1CCC2(CC1)C(=O)NCN2c1ccccc1 (stereo not drawn) | · | -5 | -8 | 0 | -2 | · | ·
CCCNC(=O)N1[C@H]2CC[C@@H]1C(C(=O)OC)=C(c1ccc(-c3ccccc3)c(F)c1)C2 | -1 | 7 | 26* | 1 | 16* | 19 | 10* | ADAM10 confirm=0;ADAM17 counter=0
O=c1[nH]c2ccccc2n1C1CCN(C(c2ccccc2)c2nnnn2-c2ccc3c(c2)OCCO3)CC1 (stereo not drawn) | · | 40 | 18 | 0 | 11* | 38* | 23*

High-throughput results deposited in PubChem by several laboratories.
